Consider 15 compounds from PubChem BioAssay (NCATS).

The test system of one test is CRL-7250. Put plainly: Cytotoxic Profiling of Annotated Libraries Using Quantitative High-Throughput Screening (AID 1296008). For max response: % is set by controls: 0 for no effect and ±100 for the full control effect. Note: nearly all actives have a fitted effect of over 60% in size. Note: potency is the fitted concentration of half-maximal effect. The settings on record: Five cell lines viability, CellTiter-Glo ATP luminescence, 48-72 h; max response: active compounds read low. The gist of the method: (§1)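 Cells exposed to compounds for 48 or 72 hr at 37 degrees Celsius. Viability read as ATP-coupled luminescence with CellTiter-Glo after 10 min at room temperature.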
A general note: Cellular ATP, detected with luciferase, serves as a proxy for viable cell number.

Another test relates to HEK293. Described as above. The settings on record: Five cell lines viability, CellTiter-Glo ATP luminescence, 48-72 h; max response: active compounds read low. The gist of the method: as §1
A further test deals with HaCat. The test is described as above. The conditions noted are these: Five cell lines viability, CellTiter-Glo ATP luminescence, 48-72 h; max response: active compounds read low. The gist of the method: as §1
The test system of a further test is KB-3-1. The test is described as above. The conditions noted are these: Five cell lines viability, CellTiter-Glo ATP luminescence, 48-72 h; max response: active compounds read low. The gist of the method: as §1
Test [1] relates to NIH3T3. The description is as above. The conditions noted are these: Five cell lines viability, CellTiter-Glo ATP luminescence, 48-72 h; max response: active compounds read low. The gist of the method: as §1
Test [2] deals with NIH3T3. The test can be described thus: qHTS assay to identify novel small-molecules to repurpose for Merkel cell carcinoma treatment (AID 1296009). Note: nearly all actives have a fitted effect of over 60% in size. The settings on record: MCC and control cell lines, CellTiter-Glo viability, 72 h; at 44.8 µM (top of the series) unless noted. The gist of the method:
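Cells were treated for 72 hr at 37 degree celsius with compounds in 8- or 11-point dose response. Viability was read by CellTiter-Glo luminescence, normalized to no-cell (cytotoxicity) and DMSO controls.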
On the technique in general: qHTS replaces the single test concentration by a dilution series.

A further test has as its system C33A. Put plainly: Primary qHTS to identify gynecologic anti-cancer compounds using libraries of approved drugs and bioactive compounds (AID 1345084). Note: % is set by controls: 0 for no effect and ±100 for the full control effect; nearly all actives have a fitted effect of over 55% in size. The settings on record: Gynecologic cancer cell panel viability, ATPlite luminescence, 48 h; series mostly up to 57.5 µM. The gist of the method:
(§2)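 48 h compound exposure at 37 C, 5% CO2; five-point qHTS. ATPlite luminescence readout of cell ATP.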

The subject of another test is CASKI. The test is described as above. The conditions noted are these: Gynecologic cancer cell panel viability, ATPlite luminescence, 48 h; series mostly up to 57.5 µM. The gist of the method:
as §2

The test system of another test is Es-2. Described as above. The settings on record: Gynecologic cancer cell panel viability, ATPlite luminescence, 48 h; series mostly up to 57.5 µM. In outline:
as §2

The subject of another test is HeLa. Described as above. The settings on record: Gynecologic cancer cell panel viability, ATPlite luminescence, 48 h; series mostly up to 57.5 µM. The gist of the method: as §2
A further test deals with Hek293T. The test is described as above. The settings on record: Gynecologic cancer cell panel viability, ATPlite luminescence, 48 h, control line for the selectivity index; series mostly up to 57.5 µM. The gist of the method:
as §2

A further test has as its system JEG-3. Described as above. The settings on record: Gynecologic cancer cell panel viability, ATPlite luminescence, 48 h; series mostly up to 57.5 µM. In outline:
as §2

In another test the test system is OV90. The test is described as above. The settings on record: Gynecologic cancer cell panel viability, ATPlite luminescence, 48 h; series mostly up to 57.5 µM. In outline: as §2
A further test relates to CAOV3. The test is described as above. The conditions noted are these: Gynecologic cancer cell panel viability, ATPlite luminescence, 48 h; series mostly up to 57.5 µM. In outline: as §2

Records with an inconclusive call do not appear. Unmarked numbers belong to inactive results. Calls of active or inactive are those of the source. Calls come from the whole dose curve; as a rule, active = well fitted curve in the direction sought with a large enough effect; inconclusive = small, poorly fitted or top-dose-only effect, or another doubt; inactive = no such curve, though single readings can be large; an effect the other way counts as inactive or inconclusive. Where a SMILES comes first, the peptide text is derived from it.

`C=CC(C)(CCC=C(C)C)O[C@@H]1O[C@H](CO)[C@@H](O)[C@H](O)[C@H]1O` (stereo partly drawn): the max response in the test on CRL-7250 was -23.7%; in the test on HEK293, -6.28%; with HaCat, -2.03%; in the test on KB-3-1, 6.36%. Also, the compound was called inactive in the test with NIH3T3 [1], with NIH3T3 [2] and with CASKI. For the same compound, the Potency entry in the test with C33A, in the test with Es-2, in the test on HeLa, with Hek293T, in the test with JEG-3 and with OV90 was “inactive” in each case.
With `O=C(O)c1ccnc2cc(-c3nc4ccccc4n3CCN3CCCCC3)sc12`, the max response is 1.05% with CRL-7250, 2.48% in the test on HEK293, -0.587% in the test on HaCat and 2.06% in the test on KB-3-1. Moreover, the result in the test on NIH3T3 [1] and in the test on CASKI was inactive. Moreover, the Potency result in the test on C33A, in the test on CAOV3, in the test on Es-2, in the test on HeLa, in the test with Hek293T and in the test with JEG-3 was “inactive” in each case. Also, the Potency result in the test with OV90 is “inactive”.
As to `CC1(C)CC[C@]2(C(=O)O)CC[C@]3(C)C(=CCC4[C@@]5(C)C[C@@H](O)[C@H](O)[C@](C)(CO)C5CC[C@]43C)[C@@H]2[C@@H]1O` (stereo partly drawn), the compound was called inactive in the test with CRL-7250, with NIH3T3 [1] and with CASKI. Further, the Potency with HEK293 was 7.96 µM (active). The max response with HaCat was 1.54%; in the test with KB-3-1, -5.13%. Besides, in the test on NIH3T3 [2], the outcome was “inactive [at 17.4 µM]”. Moreover, the Potency result in the test with Hek293T and in the test with OV90 was “inactive” in each case.
As to `O=C(Cc1ccc(Cl)cc1)Nc1cnccc1C(=O)O`, the outcome with CRL-7250, with NIH3T3 [1], in the test with NIH3T3 [2] and in the test on CASKI was inactive. Besides, the max response in the test with HEK293 was 4.18%; in the test with HaCat, -20.9%; with KB-3-1 it was 1.29%. In addition, the Potency result with CAOV3, in the test on Es-2, in the test on HeLa, in the test with Hek293T, in the test with JEG-3 and with OV90 was “inactive” in each case.
Consider `COC(=O)[C@H](O)[C@H]1C(C)(C)[C@H](OC(C)=O)[C@@]2(O)C(=O)[C@]1(C)C1CC[C@]3(C)C(CC(=O)O[C@H]3c3ccoc3)[C@]13O[C@@H]32` (stereo partly drawn), for which the call with CRL-7250, with NIH3T3 [1] and in the test with CASKI was inactive. Further, the max response with HEK293 was -3.86%; in the test on HaCat, 4.44%; with KB-3-1, -6.4%. Also, the Potency result with C33A, with CAOV3, in the test on Es-2, in the test on HeLa, in the test with Hek293T and in the test with JEG-3 was “inactive” each time. Moreover, in the test with OV90, the Potency entry was “inactive”.
As for `Cc1ccccc1N1CCN(S(=O)(=O)C[C@]23CC[C@H](C[C@@H]2NC(=O)[C@@H](N)CCS(C)(=O)=O)C3(C)C)CC1`, the max response is 1.21% in the test with CRL-7250, 4.97% with HEK293, 0.627% in the test with HaCat and 5.94% in the test on KB-3-1. In addition, the outcome with NIH3T3 [1], in the test with NIH3T3 [2] and with CASKI was inactive. Moreover, the Potency result in the test with C33A, in the test on Es-2, in the test on HeLa, in the test on Hek293T, with JEG-3 and in the test with OV90 was “inactive” throughout.
Regarding `CC(NC(=O)CC(=O)O)C(=O)Nc1ccccc1C(N)=O` (stereo not drawn), the max response in the test with CRL-7250 is -2.72%; in the test on HEK293, 2.48%; with HaCat, -2.92%; with KB-3-1 it was 3.19%. Also, the compound was called inactive with NIH3T3 [1] and with NIH3T3 [2]. Also, the Potency entry in the test with C33A, with CAOV3, in the test on Es-2, in the test on HeLa, in the test with Hek293T and in the test on JEG-3 was “inactive” each time. Also, in the test with OV90, the Potency result was “inactive”.
As for `CC(=O)Nc1cccc2c1c(Sc1ccc(Cl)cc1)c(C)n2CC(=O)O`, the max response was -5.82% with CRL-7250, 1.56% in the test on HEK293, -2.39% in the test with HaCat and -3.16% in the test with KB-3-1. For the same compound, the outcome in the test on NIH3T3 [1] and with NIH3T3 [2] was inactive. For the same compound, the Potency entry in the test with Es-2 and with JEG-3 was “inactive” each time.
`O=C(O)C(Cc1ccccc1)NC(=O)C1CCCN1` (stereo not drawn) (H-Pro-Phe-OH; configuration not given here): the max response was -5.01% with CRL-7250, 0.403% with HEK293 and -6.92% with HaCat. Also, the call with KB-3-1, in the test on NIH3T3 [1] and in the test on CASKI was inactive. Also, the Potency result in the test on C33A, with Es-2, in the test with HeLa, in the test with Hek293T, in the test on JEG-3 and with OV90 was “inactive” each time.
As for `Cc1ccc(C)c(NC(=O)CNS(=O)(=O)c2ccc3[nH]c(=O)oc3c2)c1`, the outcome in the test on CRL-7250, in the test with NIH3T3 [1] and with NIH3T3 [2] was inactive. Further, the max response is -17.1% in the test with HEK293, -0.793% with HaCat and 8.68% with KB-3-1. Also, the Potency result with C33A, in the test on CAOV3, with Es-2, in the test on HeLa, with Hek293T and in the test on JEG-3 was “inactive” in each case. Further, the Potency entry with OV90 is “inactive”.
On to `Nc1nc(COC(=O)c2ccc([N+](=O)[O-])cc2)nc(Nc2ccccc2)n1`, for which the max response in the test with CRL-7250 is -7.38%; in the test with HEK293, -16.5%; in the test on HaCat, -9.19%; with KB-3-1 it was -4.58%. Besides, the call in the test with NIH3T3 [1], with NIH3T3 [2] and in the test on CASKI was inactive. Moreover, the Potency result in the test on C33A, in the test with Es-2, in the test on HeLa, in the test on Hek293T, in the test on JEG-3 and in the test with OV90 was “inactive” in each case.
As to `COc1cc(C(C)=O)ccc1O[C@@H]1O[C@H](CO[C@@H]2OC[C@@H](O)[C@H](O)[C@H]2O)[C@@H](O)[C@H](O)[C@H]1O`, the max response in the test on CRL-7250 was 0.428%; in the test with HEK293, -0.597%; in the test with HaCat, -2.37%; in the test on KB-3-1 it was 7.17%. The call with NIH3T3 [1] and in the test on CASKI was inactive. The Potency entry with C33A, in the test on CAOV3, in the test with HeLa, in the test on Hek293T, in the test on JEG-3 and in the test on OV90 was “inactive” in each case.
`FC(F)(F)c1nnc2c(Sc3ccccc3)nc3ccc(Cl)cc3n12`: the Potency in the test on CRL-7250 is 3.66 µM (active); in the test on HEK293 it was 5.8 µM (active); with HaCat it was 4.61 µM (active); in the test on KB-3-1, 5.17 µM (active). The compound was classed as inactive with NIH3T3 [1], in the test with NIH3T3 [2] and in the test with CASKI. The Potency entry in the test on C33A, in the test with HeLa, with Hek293T, in the test on JEG-3 and in the test on OV90 was “inactive” each time.
With `CC[C@H]1OC(=O)[C@H](C)[C@@H](O[C@H]2C[C@@](C)(OC)[C@@H](O)[C@H](C)O2)C(C)[C@@H](O[C@@H]2O[C@H](C)C[C@H](N(C)C)[C@H]2O)[C@](C)(O)C[C@@H](C)CN(C)[C@H](C)[C@@H](O)[C@]1(C)O` (stereo partly drawn), the max response in the test on CRL-7250 is -0.571%; in the test with HEK293, 1.9%; with HaCat, -11.4%; in the test on KB-3-1, -2.18%. Moreover, the outcome with NIH3T3 [1] and in the test on CASKI was inactive. For the same compound, the Potency entry in the test with C33A, with CAOV3, in the test on Es-2, in the test with HeLa, with Hek293T and in the test on JEG-3 was “inactive” in each case. In addition, the Potency result in the test on OV90 is “inactive”.
As for `CC[C@@H](Nc1c(Nc2cccc(C(=O)N(C)C)c2O)c(=O)c1=O)c1ccc(C)o1`, the result in the test on CRL-7250, in the test with KB-3-1, with NIH3T3 [1], with NIH3T3 [2] and in the test with CASKI was inactive. Further, the max response is 0.867% in the test on HEK293 and -4.91% in the test on HaCat. In addition, the Potency entry in the test with C33A, in the test on Es-2, in the test on HeLa, in the test on Hek293T, in the test with JEG-3 and in the test with OV90 was “inactive” in each case.
